Compound activity (PubChem)
Bcl-xL primary: blocks human Bcl-xL binding to Bim BH3 peptide; GST-Bcl-xL / FITC-Bim BH3 peptide fluorescence polarization; inhibition, % at 10.9 µM; 0.7% of 320,000 active;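 active = inhibition above the mean of all tested compounds plus 3 SD, cutoff set per campaign, cut at about 30% in these data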;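 also: 0% = DMSO wells and 100% = unlabeled Bim-BH3 peptide competitor; inhibitors lower millipolarization by displacing the labeled peptide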
Target sequence (Q07817 whole entry, looked up): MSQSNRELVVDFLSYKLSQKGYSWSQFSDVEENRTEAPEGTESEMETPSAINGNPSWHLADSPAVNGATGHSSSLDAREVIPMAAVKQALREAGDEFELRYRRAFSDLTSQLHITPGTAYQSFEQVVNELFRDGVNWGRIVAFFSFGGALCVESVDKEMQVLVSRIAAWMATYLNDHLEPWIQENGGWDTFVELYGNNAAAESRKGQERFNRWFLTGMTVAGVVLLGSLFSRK
Mcl1-Bid inh: Mcl-1/Bid interaction inhibition; TR-FRET Mcl-1/Bid-Dy647 peptide binding, 1536-well; inhibition, % at 21.7 µM; Q07820; 0.97% of 220,000 active;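 active = compounds that cut the binding signal by more than half at the single screening dose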;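 also: His-tagged Mcl-1 with europium anti-His antibody binding Bid BH3 peptide; 0% = Mcl-1 plus peptide wells and 100% = peptide-only wells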
Target sequence (Q07820 whole entry, looked up): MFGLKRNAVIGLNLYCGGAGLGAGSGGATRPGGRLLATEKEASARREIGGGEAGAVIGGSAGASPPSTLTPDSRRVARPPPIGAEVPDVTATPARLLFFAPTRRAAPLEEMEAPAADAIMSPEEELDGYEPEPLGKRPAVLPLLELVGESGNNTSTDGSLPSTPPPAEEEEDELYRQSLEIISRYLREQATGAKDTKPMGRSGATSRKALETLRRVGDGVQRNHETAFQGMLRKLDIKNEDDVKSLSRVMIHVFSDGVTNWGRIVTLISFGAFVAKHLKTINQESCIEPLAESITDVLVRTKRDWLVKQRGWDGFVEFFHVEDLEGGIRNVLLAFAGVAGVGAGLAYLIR
Mcl1-Noxa inh: disrupts binding of human Mcl-1 to Noxa peptide; TR-FRET Mcl-1/Noxa peptide binding, 2 h; Q07820; inhibition, % at 21.7 µM; 1.5% of 220,000 active;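 active = compounds that cut the protein-peptide binding signal by more than 50% relative to plate controls in a single-dose test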;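 also: His-tagged Mcl-1 with rhodamine Noxa BH3 peptide and terbium anti-His antibody; 0% = Mcl-1 plus Noxa peptide wells and 100% = peptide-only wells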
GLD-1 TGE inh: GLD-1-TGE RNA interaction inhibition (C. elegans) | 0.44% of 320,000 active | Q17339 | inhibition, % at 5.96 µM | purified GLD-1 + fluorescein TGE RNA, fluorescence polarization | AID 2280;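 active = percent inhibition above a per-plate cutoff, the plate mean of test compounds plus 3 SD, cut at about 30% in these data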;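 also: 0% = DMSO wells with GLD-1 and probe and 100% = wells lacking GLD-1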
MCL1-BIM inh: disrupts human MCL1 binding to BIM-BH3 peptide; GST-MCL1 / FITC-Bim-BH3 fluorescence polarization; inhibition, % at 10.9 µM; 0.68% of 320,000 active;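 active = inhibition above the mean inhibition of all tested compounds plus 3 SD, set per campaign, cut at about 40% in these data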;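 also: 0% = DMSO wells and 100% = unlabeled Bim-BH3 peptide control; higher means more loss of mP so more displacement of Bim peptide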
Mcl-1 Bim block: human Bim-Mcl-1 interaction inhibition. Bead-based flow cytometry, Bim peptide-Mcl-1 binding. inhibition, % at 10 µM. 0.1% of 190,000 active. Q07820. AID 1009; in the data active = inhibition above about 40%;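 also: 0% = no compound tracer wells and 100% = peptide blocker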
BCLXL inh confirm: counter-screen for MCL1 inhibitors: confirmation of human Bcl-xL inhibitors; shares compounds with MCL1-BIM inh; GST-Bcl-xL / FITC-Bim BH3 peptide FP binding; inhibition, % at 10.9 µM; 54% of 1,700 active; AID 2166;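 active = inhibition above a cutoff equal to the mean inhibition of all tested compounds plus 3 SD, cut at about 30% in these data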;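 also: 0% = DMSO wells and 100% = unlabeled Bim BH3 control peptide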
MCL1 BIM confirm: MCL1-BIM-BH3 interaction inhibition, confirmation; shares compounds with MCL1-BIM inh; GST-MCL1 / FITC-Bim-BH3 fluorescence polarization; inhibition, % at 10.9 µM; 61% of 1,700 active; AID 2168;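 active = inhibition above the average of all tested compounds plus 3 SD, cut at about 40% in these data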;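 also: 0% = DMSO wells and 100% = unlabeled Bim-BH3 control peptide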
GLD-1 TGE cf: confirmation of C. elegans GLD-1 TGE RNA binding inhibitors; shares compounds with GLD-1 TGE inh; GLD-1/FL-TGE RNA fluorescence polarization, biochemical; inhibition, % at 5.96 µM; 10% of 550 active; AID 2459;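 active = average inhibition across triplicates above the hit cutoff set in the primary screen, cut at about 32% in these data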;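 also: 0% = GLD-1 with RNA probe and DMSO and 100% = wells lacking GLD-1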
* = called active by the depositor. This is a sample that favours compounds with a hit; in the whole collection about 2.3% have one here.

For CC1CN(CC(=O)Nc2ccc(S(N)(=O)=O)cc2)CC(C)O1 (configuration not stated) the results were Bcl-xL primary 3, GLD-1 TGE inh 3 and MCL1-BIM inh -1.
Screening CN1c2ccccc2N(C)C1(C)c1ccccc1 returned Bcl-xL primary 69*, Mcl1-Bid inh 39, Mcl1-Noxa inh 80*, GLD-1 TGE inh 48*, MCL1-BIM inh 65*, Mcl-1 Bim block 1, BCLXL inh confirm 74*, MCL1 BIM confirm 101* and GLD-1 TGE cf 9.
Screening COC(=O)c1c(C(=O)OC)c2cccc3cc(-c4ccccc4)c4ccc1c4n32 returned Bcl-xL primary 25, Mcl1-Bid inh -37, Mcl1-Noxa inh 50, GLD-1 TGE inh 31*, MCL1-BIM inh 33, Mcl-1 Bim block 8 and GLD-1 TGE cf 15.
For Cc1cc(C)nc(SCc2nnc(SCC(N)=O)n2Cc2ccco2)n1 the results were Bcl-xL primary -1, Mcl1-Bid inh -16, Mcl1-Noxa inh 8, GLD-1 TGE inh 0, MCL1-BIM inh -7 and Mcl-1 Bim block 1.
N#Cc1c(SCC(=O)N2CCOCC2)nsc1SCC(=O)N1CCOCC1 was read as Bcl-xL primary 66*, Mcl1-Bid inh 3, Mcl1-Noxa inh 1, GLD-1 TGE inh 50*, MCL1-BIM inh 76*, Mcl-1 Bim block -3, BCLXL inh confirm 9, MCL1 BIM confirm 12 and GLD-1 TGE cf -2.
`Cc1cc(/C=C2\SC(=S)N(C)C2=O)c(C)n1-c1ccc(O)cc1` gave Bcl-xL primary -18, Mcl1-Bid inh -51, Mcl1-Noxa inh -8, GLD-1 TGE inh -70 and MCL1-BIM inh -39.
Screening COCC(C)NC(=O)c1cc2cccc([N+](=O)[O-])c2[nH]1 (configuration not stated) returned Bcl-xL primary 4, Mcl1-Bid inh -12, Mcl1-Noxa inh -8, GLD-1 TGE inh 1 and MCL1-BIM inh 4.
`COc1ccc(CCNC(=O)C(=O)NCC2OCCN2C(=O)c2ccc(Cl)cc2)cc1OC` (configuration not stated) gave Bcl-xL primary 3, GLD-1 TGE inh 5 and MCL1-BIM inh -4.
CCC(=Nc1ccc(N)cc1)C1=C(O)C(C(=O)OC)C(C)(C)CC1=O (configuration not stated) was read as Bcl-xL primary 56*, Mcl1-Bid inh -59, Mcl1-Noxa inh 16, GLD-1 TGE inh 46*, MCL1-BIM inh 61*, Mcl-1 Bim block 5, BCLXL inh confirm 30*, MCL1 BIM confirm 19 and GLD-1 TGE cf -3.
For S=c1nccc(-c2ccc(Cl)cc2)[nH]1 the results were Bcl-xL primary 10, Mcl1-Bid inh -74, Mcl1-Noxa inh 9, GLD-1 TGE inh -5 and MCL1-BIM inh 3.
Screening CCOc1ccc(NC(=O)CN(C)C(=O)c2cc([N+](=O)[O-])ccc2N2CCOCC2)cc1OCC returned Bcl-xL primary 8, GLD-1 TGE inh 8 and MCL1-BIM inh 4.
N#CC(c1nc2ccccc2nc1N1CCCC1)S(=O)(=O)c1ccccc1 (configuration not stated) was read as Bcl-xL primary 66*, Mcl1-Bid inh -25, Mcl1-Noxa inh 19, GLD-1 TGE inh 40*, MCL1-BIM inh 70*, Mcl-1 Bim block -3, BCLXL inh confirm 75*, MCL1 BIM confirm 76* and GLD-1 TGE cf 27.
`O=C(O)c1ccc2c3c(ncnc13)-c1ccccc1C2=O` gave Bcl-xL primary 72*, Mcl1-Bid inh 13, Mcl1-Noxa inh 22, GLD-1 TGE inh 60*, MCL1-BIM inh 74*, Mcl-1 Bim block -4, BCLXL inh confirm 121*, MCL1 BIM confirm 142* and GLD-1 TGE cf 45*.
NS(=O)(=O)c1ccc(CCNC(=O)C2CC(=O)N(Cc3ccccc3Cl)C2)cc1 (configuration not stated) was read as Bcl-xL primary -3, GLD-1 TGE inh 1 and MCL1-BIM inh -2.
COc1cccc(=O)c2c(C)n(-c3ccc(C(=O)O)cc3)c(C)c12 was read as Bcl-xL primary 68*, Mcl1-Bid inh -35, Mcl1-Noxa inh 19, GLD-1 TGE inh 38*, MCL1-BIM inh 91*, Mcl-1 Bim block 0, BCLXL inh confirm 21, MCL1 BIM confirm 29 and GLD-1 TGE cf 14.
CCOC(=O)C1=C(COC(=O)c2ccc3ccccc3c2O)NC(=O)NC1C (configuration not stated) was read as Bcl-xL primary 61*, GLD-1 TGE inh 46*, MCL1-BIM inh 88*, BCLXL inh confirm 25, MCL1 BIM confirm 24 and GLD-1 TGE cf 1.
Screening CCCCn1c(N)c(N(CCOC)C(=O)CSc2nnc(-c3ccc(F)cc3)n2N)c(=O)[nH]c1=O returned Bcl-xL primary -10, GLD-1 TGE inh 4 and MCL1-BIM inh -6.
For Cc1ccc(N2C(=O)c3cccc4c([N+](=O)[O-])ccc(c34)C2=O)c2cccnc12 the results were Bcl-xL primary 17, Mcl1-Bid inh 4, Mcl1-Noxa inh 32, GLD-1 TGE inh 13 and MCL1-BIM inh 19.
For COc1ccc(S(=O)(=O)C(C#N)c2nc3ccccc3nc2N2CCCCC2)cc1 (configuration not stated) the results were Bcl-xL primary 68*, Mcl1-Bid inh -51, Mcl1-Noxa inh 38, GLD-1 TGE inh 69*, MCL1-BIM inh 79*, Mcl-1 Bim block 0, BCLXL inh confirm 19, MCL1 BIM confirm 20 and GLD-1 TGE cf -2.
For CCn1c(/C=C/c2ccccc2)nc2ccccc21 the results were Bcl-xL primary 3, Mcl1-Bid inh 1, Mcl1-Noxa inh 23, GLD-1 TGE inh -3, MCL1-BIM inh 0 and Mcl-1 Bim block 3.
Screening CCOC(=O)c1[nH]cnc1N=Nc1c(O)ccc2ccccc12 returned Bcl-xL primary 103*, Mcl1-Bid inh -49, Mcl1-Noxa inh 24, GLD-1 TGE inh 60*, MCL1-BIM inh 93*, Mcl-1 Bim block -1, BCLXL inh confirm 75*, MCL1 BIM confirm 84* and GLD-1 TGE cf 32*.
CN(C(=O)CN1C(=O)c2cccc(N)c2C1=O)C1CCCCC1 was read as Bcl-xL primary 61*, GLD-1 TGE inh 45*, MCL1-BIM inh 73*, BCLXL inh confirm 56*, MCL1 BIM confirm 77* and GLD-1 TGE cf 49*.
Screening O=c1sc2ccccc2c(N2CCOCC2)c1[N+](=O)[O-] returned Bcl-xL primary 6, GLD-1 TGE inh 1 and MCL1-BIM inh 5.
COc1ccccc1CNCC(=O)Nc1ccc(N(C)C)cc1 was read as Bcl-xL primary 71*, GLD-1 TGE inh 50*, MCL1-BIM inh 86*, BCLXL inh confirm 61*, MCL1 BIM confirm 61* and GLD-1 TGE cf -2.
